Reference: PubChem BioAssay (Tox21)
Results filed as inconclusive are left out. Values without a mark were called inactive. The source made the active and inactive calls. Calls come from the whole dose curve.

Target: Peroxisome proliferator-activated receptor gamma (Homo sapiens) (UniProt P37231)
Assay: qHTS assay to identify small molecule antagonists of the peroxisome proliferator-activated receptor gamma (PPARg) signaling pathway (AID 743191); note: nearly all actives have a fitted effect of over 30% in size
Conditions: HEK293H PPARg-UAS-bla, beta-lactamase ratio, antagonist, 17 h; series mostly up to 62.6 µM; ratio activity, negative = inhibition: at the top concentration
Source text: U.S. Tox21 Program National Center for Advancing Translational Sciences [NCATS] NIH Chemical Genomics Center [NCGC] U.S. Environmental Protection Agency [EPA] National Institutes of Environmental Health Sciences [NIEHS] National Toxicology Program [NTP] U.S. Food and Drug Administration [FDA] Tox21 Assay Overview: The peroxisome proliferator-activated receptors (PPARs) are lipid-activated transcription factors of the nuclear receptor superfamily with three distinct subtypes namely PPAR alpha, PPAR delta (also called PPAR beta) and PPAR gamma (PPARg). All these subtypes heterodimerize with Retinoid X receptor (RXR) and these heterodimers regulate transcription of various genes. PPAR-gamma receptor (glitazone receptor) is involved in the regulation of glucose and lipid metabolism. To identify the compounds that inhibit PPAR-gamma signaling, GeneBLAzer PPAR gamma UAS-bla HEK293H cell line (Invitrogen, Carlsbad, CA, USA) containing a beta-lactamase reporter gene under control of an Upstream Activator Sequence (UAS) was used to screen the Tox21 compound library.
Tox21 Assay Protocol Summary: PPARg-bla cells were dispensed at 3000 cells/6uL/well in 1536-well black wall/clear bottom plates using a Multidrop Combi (Thermo Fisher Scientific, Waltham, MA) dispenser. After the assay plates were incubated at 37C and 5% CO2 for 5 h, 23 nL of compounds dissolved in DMSO, positive controls or DMSO only was transferred to the assay plate by a Pintool station (Kalypsys, San Diego, CA). The assay plates were incubated at 37C for 17 h. After 1 uL of LiveBLAzerTM B/G FRET substrate was added using a Bioraptr Flying Reagent Dispenser (FRD) workstation (Beckman Coulter, Indianapolis, IN, USA), the plates were incubated at room temperature for 1 h, and fluorescence intensity was measured by an Envision plate reader (PerkinElmer, Shelton, CT).
% is set by controls: 0 for no effect and ±100 for the full control effect; potency is the fitted concentration of half-maximal effect.

Chain of Peroxisome proliferator-activated receptor gamma (Homo sapiens) (P37231 whole entry, looked up): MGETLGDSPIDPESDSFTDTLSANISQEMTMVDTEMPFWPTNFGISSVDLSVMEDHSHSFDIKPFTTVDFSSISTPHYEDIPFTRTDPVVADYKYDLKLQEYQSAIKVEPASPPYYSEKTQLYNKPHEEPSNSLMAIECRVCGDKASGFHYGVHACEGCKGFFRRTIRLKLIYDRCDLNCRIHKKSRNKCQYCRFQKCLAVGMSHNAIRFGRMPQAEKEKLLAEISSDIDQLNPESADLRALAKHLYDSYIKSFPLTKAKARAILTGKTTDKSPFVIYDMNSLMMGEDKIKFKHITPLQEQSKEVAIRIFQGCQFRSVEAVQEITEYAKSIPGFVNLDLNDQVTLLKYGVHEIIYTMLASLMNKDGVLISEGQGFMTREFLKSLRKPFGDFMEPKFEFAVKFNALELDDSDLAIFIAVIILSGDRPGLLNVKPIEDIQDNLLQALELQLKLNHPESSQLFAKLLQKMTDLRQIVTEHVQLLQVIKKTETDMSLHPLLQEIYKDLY

Structure (SMILES) | ratio activity, negative = inhibition | Potency
O=C1CCc2cc(OCCCCc3nnnn3C3CCCCC3)ccc2N1 | 5.55% | 
CC(C)(c1cc(Br)c(OCC(Br)CBr)c(Br)c1)c1cc(Br)c(OCC(Br)CBr)c(Br)c1 (stereo not given) | -11.7% | 
CC[N+](CC)(CC)CCOC(=O)C(C1CCCC1)C1CCCC1 | 0.38% | 
Clc1ccnc(Cl)n1 | -4.44% [at 81.1 µM] | 
CCCCCCOC(=O)C(C)CC (stereo not given) | -5.89% | 
CC(C)OC(=O)C(O)(CC(=O)O)CC(=O)O | 4.33% | 
COc1ccc(-c2coc3cc(O)ccc3c2=O)cc1 | 0.22% | 
CCOC(=O)NNc1ccc(N(CC)CC(C)O)nn1 (stereo not given) | 3.81% | 
C[C@@H](O)[C@H](N)C(=O)O | -13.5% [at 29.1 µM] | 
ClCCl | -0.0211% | 
CCCNCCC | 0.336% [at 81.1 µM] | 
O=C(O)c1cccc(C(F)(F)F)c1 | -1.21% | 
O[C@@H]([C@H](O)[C@H](O)CBr)[C@H](O)CBr | -5.1% | 
CC(C)(C)NSc1nc2ccccc2s1 | -14.5% [at 81.1 µM] | 
CC(C)(C)C1CCC(=O)CC1 | 0.724% | 
CCCCNS(=O)(=O)c1ccc(C)cc1 | 2.75% | 
CN1CCCCC1CCN1c2ccccc2Sc2ccc(S(C)=O)cc21 (stereo not given) | 0.437% | 
C=CCCC(=O)/C=C/C1C(C)=CCCC1(C)C (stereo not given) | 1.5% | 
CCCCCCCC | 12.6% | 
CCCCOC(=O)CO | 8.22% | 

Structure (SMILES) | ratio activity, negative = inhibition | Potency
CCCCCCCCCCCCCCCC[N+](C)(C)CC |  | 23.7 µM (active)
COc1ccc(NC(=O)CC(C)=O)cc1 | 3.71% | 
O=C(/C=C/c1ccc(O)c(O)c1)O[C@@H](C(=O)O)[C@@H](OC(=O)/C=C/c1ccc(O)c(O)c1)C(=O)O | -16.4% | 
C1CCC(SSC2CCCCC2)CC1 | 5.18% | 
Cc1cccc(C)c1NC(=O)c1ccc(N)cc1 | -1.45% | 
CCCCOC(=O)CC | 4.1% | 
CCCC1CCC(=O)CC1 | 3.84% | 
[Cl][Pt-2]([Cl])([Cl])[Cl] | -13% [at 81.1 µM] | 
COC(=O)c1ccccc1C | -4.78% | 
Cc1ccc(N/N=c2\c(=O)cc/c(=N\Nc3ccc(S(=O)(=O)O)cc3)c2=O)c(C)c1 | 5.11% | 
O=S(=O)(O)c1ccc(N=Nc2c(O)ccc3ccccc23)cc1 | -7.72% | 
Nc1ccc(Oc2ccc(Cl)cc2)cc1 | -6.69% | 
O=C(O)O | -1.11% [at 5.95 µM] | 
O=C(O)CCN(C1(C(=O)NO)CCCC1)S(=O)(=O)c1ccc(Oc2ccc(F)cc2)cc1 | -16.7% | 
c1ccsc1 | 6.45% | 
CCOC(=O)c1ccc(C2CCC(NC[C@H](O)COc3ccc(O)c(NS(C)(=O)=O)c3)CC2)cc1 (stereo not given in full) | -6.89% | 
CN(C)Cc1ccccc1O | 1.05% | 
CC(=O)OCC=C(C)C | -5.51% | 
CC(CCc1ccccc1)NCC(O)c1ccc(O)c(C(N)=O)c1 (stereo not given) | -14.8% | 
C=C(C)C(=O)OCCCCCCCCCC | 5.39% [at 81.1 µM] | 
